Results taken from PubChem BioAssay (NCATS).
Values joined by “and” are separate entries in the source; they are usually repeats but may differ in a detail not shown here. Identical values can stand only once. Records with an inconclusive call do not appear. Values without a mark were called inactive. Active and inactive are the calls of the source. Calls come from the whole dose curve; as a rule, active = well fitted cell-killing curve with a large enough effect; inconclusive = small, poorly fitted or top-dose-only effect; inactive = flat fitted curve, though single readings scatter. Square brackets hold non-standard residues; d marks the D form. Peptide text beside a SMILES is read from it. ξ: configuration not given here. ξL = CC(C)CC(N)C(=O)O

Assay: U-118MG Cancer Cell Toxicity qHTS against the NCATS CANVASS Library (AID 1347351)
Conditions: U-118MG viability, CellTiter-Glo luminescence, 72 h; series mostly up to 38.3 µM; activity change, negative = cytotoxicity: at the top concentration; outcome: at the top concentration
Procedure, shortened: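 1000 cells/well; 4 h settle; 11-pnt titration; 72 h, 37 degrees C, 5% CO2; CellTiter-Glo, 15min RT; luminescence read.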
% is set by controls: 0 for no effect and ±100 for the full control effect; potency is the fitted concentration of half-maximal effect.

SMILES	Potency	activity change, negative = cytotoxicity
CC[C@@H](c1cc(OC)c(OC)cc1OC)[C@H](C)[C@@H](/C(C)=C/c1cc(OC)c(OC)cc1OC)c1cc(OC)c(OC)cc1OC	inactive	
C/C=C/c1cc2c(c(=O)o1)C(=O)[C@@H](O)[C@H](C)O2		-3.09%
COc1cc2c(cc1OC)[C@@H](c1ccc3c(c1)OCO3)C(C)[C@@H](C)C2=O (stereo not given in full)		2.7%
COc1cc2oc3ccccc3c(=O)c2cc1OC	30.6 µM (active)	
COC(=O)[C@@]1(C)CCC[C@]2(C)c3cc(OC)ccc3CC[C@@H]12		-7.89%
COc1cc2ccc(=O)oc2c(O)c1O[C@@H]1O[C@H](CO)[C@@H](O)[C@H](O)[C@H]1O		-10.9% [at 22.9 µM]
C=C1C[C@H]2O[C@@H]3[C@@H]4[C@H](CC[C@@](C)(O)[C@@H]42)[C@H](C)COC3(C)[C@@H](OC(=O)CCCCCCC)C[C@H]1O (stereo not given in full)		-17.5%
CC1=C(C)C(=O)OC(C(C)C2(O)CCC3C4C5OC5C5(O)CC=CC(=O)C5(C)C4CCC32C)C1 (stereo not given)		-1.78%
C[C@H](CCC(O)C(C)(O)CO)[C@@]1(O)CC[C@@]2(C)C3=C(CC[C@@]21C)[C@@]1(C)CCC(OC(=O)CCC(=O)O)C(C)(C)[C@@H]1CC3 (stereo not given in full)		4.97%
CO[C@@H]1[C@H](O)[C@@H](C)O[C@@H](OC[C@@H]2C(C)OC(=O)/C=C/[C@H](C)C(O[C@@H]3O[C@H](C)CC4(OC(=O)O[C@@H]4C)C3O)[C@@H](C)CC(C)C(=O)/C=C/[C@H]3OC23)[C@@H]1OC (stereo not given in full)	16.8 µM (active)	
C[C@H](c1cnc(N)[nH]1)c1ccc(O)c2[nH]cc(-c3cnc(-c4c[nH]c5ccccc45)c(=O)[nH]3)c12		-7.87%
COc1ccc([C@@H]2c3cc4c(cc3C[C@H](C)C2C)OCO4)cc1OC (stereo not given in full)		-17.4%
C[C@H]1CCC2(OC1)O[C@H]1C[C@H]3[C@@H]4CC(=O)[C@]5(O)C[C@H](O)CC[C@@]5(C)[C@H]4CC[C@@]3(C)[C@H]1[C@H]2C (stereo not given in full)		-8.97%

Assay: COV-362 Cancer Cell Toxicity qHTS against the NCATS CANVASS Library (AID 1347352)
Conditions: COV-362 viability, CellTiter-Glo luminescence, 72 h; series mostly up to 38.3 µM; activity change, negative = cytotoxicity: at the top concentration
Procedure, shortened: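 1000 cells/well, 4 h pre-incubation 37 °C/5% CO2; 11-pnt titration; 72 h; CellTiter-Glo 15 min RT, luminescence.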

SMILES	Potency	activity change, negative = cytotoxicity
CC[C@@H](c1cc(OC)c(OC)cc1OC)[C@H](C)[C@@H](/C(C)=C/c1cc(OC)c(OC)cc1OC)c1cc(OC)c(OC)cc1OC	inactive	
CC[C@@H](C)[C@H]1NC(=O)C(CC(C)C)NC(=O)[C@@H](CC(C)C)NC(=O)[C@H](Cc2c[nH]c3ccccc23)NC(=O)CNC(=O)[C@@H](CC(N)=O)NC1=O (stereo partly drawn) (cyclo(GW[dL][ξL][dI][dN]))		-15.7%
COc1cc2c(cc1OC)[C@@H](c1ccc3c(c1)OCO3)C(C)[C@@H](C)C2=O (stereo not given in full)		-12%
COc1cc2oc3ccccc3c(=O)c2cc1OC		-25.4% [at 76 µM]
COC(=O)[C@@]1(C)CCC[C@]2(C)c3cc(OC)ccc3CC[C@@H]12		3.64%
COc1cc2ccc(=O)oc2c(O)c1O[C@@H]1O[C@H](CO)[C@@H](O)[C@H](O)[C@H]1O		-23.7% [at 22.9 µM]
C[C@H](CCC(O)C(C)(O)CO)[C@@]1(O)CC[C@@]2(C)C3=C(CC[C@@]21C)[C@@]1(C)CCC(OC(=O)CCC(=O)O)C(C)(C)[C@@H]1CC3 (stereo not given in full)		-1.05%
C=C[C@@](C)(O)CC[C@@H]1[C@@]2(C)CCCC(C)(C)[C@@H]2CC[C@@]1(C)O		1.11%
COc1ccc([C@@H]2c3cc4c(cc3C(=O)[C@H](C)C2C)OCO4)cc1OC (stereo not given in full)		-17.9%
C=C1C(=O)O[C@H]2[C@H]1CCC(C)=C1CC[C@@](C)(O)[C@@H]12	16.7 µM (active)	
C[C@H](c1cnc(N)[nH]1)c1ccc(O)c2[nH]cc(-c3cnc(-c4c[nH]c5ccccc45)c(=O)[nH]3)c12		-8.73%
C[C@H]1CCC2(OC1)O[C@H]1C[C@H]3[C@@H]4CC(=O)[C@]5(O)C[C@H](O)CC[C@@]5(C)[C@H]4CC[C@@]3(C)[C@H]1[C@H]2C (stereo not given in full)		-8.4%

Assay: A2780 Cisplatin Sensitive Ovarian Cancer Cell Toxicity qHTS against the NCATS CANVASS Library (AID 1347353); note: nearly all actives have a fitted effect of over 60% in size
Conditions: A2780 ovarian cancer viability, ATPLite luminescence, 72 h; series mostly up to 46.1 µM; activity change, negative = cytotoxicity: at the top concentration; outcome: at the top concentration
Procedure, shortened: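 750 cells/well, 4 h settle; 11-pt cpd titration; 72 h, 37 °C, 5% CO2; ATPLite 10 min RT; luminescence read.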

SMILES	Potency	outcome	activity change, negative = cytotoxicity [%]
O[C@H]1C=C2[C@H]3CN(Cc4cc5c(cc43)OCO5)[C@H]2C[C@@H]1O	9.35 µM (active)		
CC[C@@H](c1cc(OC)c(OC)cc1OC)[C@H](C)[C@@H](/C(C)=C/c1cc(OC)c(OC)cc1OC)c1cc(OC)c(OC)cc1OC	14.8 µM (active) and 20.9 µM (active)		
C/C=C/c1cc2c(c(=O)o1)C(=O)[C@@H](O)[C@H](C)O2	2.35 µM (active)		
CC[C@@H](C)[C@H]1NC(=O)C(CC(C)C)NC(=O)[C@@H](CC(C)C)NC(=O)[C@H](Cc2c[nH]c3ccccc23)NC(=O)CNC(=O)[C@@H](CC(N)=O)NC1=O (stereo partly drawn) (cyclo(GW[dL][ξL][dI][dN]))		inactive	
COC(=O)[C@@]1(C)CCC[C@]2(C)c3cc(OC)ccc3CC[C@@H]12		inactive	
COc1cc2ccc(=O)oc2c(O)c1O[C@@H]1O[C@H](CO)[C@@H](O)[C@H](O)[C@H]1O		inactive [at 27.5 µM]	
CC[C@H]1[C@@H](C)[C@@H](c2cc(OC)c(OC)cc2OC)[C@H](C)[C@@H](c2cc(OC)c(OC)cc2OC)[C@@]12C=C(OC)C(=O)C=C2OC	9.35 µM (active)		
O=C1CCC(=O)N(O)CCCCCNC(=O)CCC(=O)N(O)CCCCCNC(=O)CCC(=O)N(O)CCCCCN1	26.4 µM (active)		
C[C@H](CCC(O)C(C)(O)CO)[C@@]1(O)CC[C@@]2(C)C3=C(CC[C@@]21C)[C@@]1(C)CCC(OC(=O)CCC(=O)O)C(C)(C)[C@@H]1CC3 (stereo not given in full)			-5
COc1cc(C2C3=C(Cc4cc5c(cc42)OCO5)C(=O)OC3)cc(OC)c1OC (stereo not given)	0.0833 µM (active)		
CO[C@@H]1[C@H](O)[C@@H](C)O[C@@H](OC[C@@H]2C(C)OC(=O)/C=C/[C@H](C)C(O[C@@H]3O[C@H](C)CC4(OC(=O)O[C@@H]4C)C3O)[C@@H](C)CC(C)C(=O)/C=C/[C@H]3OC23)[C@@H]1OC (stereo not given in full)	11.8 µM (active)		
C=C[C@@](C)(O)CC[C@@H]1[C@@]2(C)CCCC(C)(C)[C@@H]2CC[C@@]1(C)O		inactive	
C/C(=C\[C@H](C)C(=O)C[C@H](O)CC1CC(=O)NC(=O)C1)[C@@H]1OC(=O)CCCC/C=C/[C@@H](O)C[C@@H]1C	2.35 µM (active)		
CC1=C[C@H]2[C@H]3C(=O)C(c4ccc(O)cc4)=C[C@@]3(c3ccc(O)cc3)[C@@H]1C(=O)[C@]2(C)O	0.418 µM (active)		
C=C1C(=O)O[C@H]2[C@H]1CCC(C)=C1CC[C@@](C)(O)[C@@H]12	4.18 µM (active)		
C/C(=C\[C@H](C)C(=O)/C=C/CC1CC(=O)NC(=O)C1)[C@@H]1OC(=O)CCCC/C=C/[C@H](O)[C@@H](O)[C@@H]1C	10.5 µM (active)		
C[C@H](c1cnc(N)[nH]1)c1ccc(O)c2[nH]cc(-c3cnc(-c4c[nH]c5ccccc45)c(=O)[nH]3)c12		inactive	
COc1ccc([C@@H]2c3cc4c(cc3C[C@H](C)C2C)OCO4)cc1OC (stereo not given in full)	10.5 µM (active)		
C/C1=C/[C@@H](C)[C@H](O)C/C=C/CC/C=C/C(=O)O[C@@H]1[C@H](C)C(=O)CCCC1CC(=O)NC(=O)C1	10.5 µM (active)		
C=C1C[C@H]2O[C@@H]3[C@@H]4[C@H](CC[C@@](C)(O)[C@@H]42)[C@H](C)COC3(C)[C@@H](OC(=O)CCCCCCC)CC1=O (stereo not given in full)	13.2 µM (active)		
